Data as given in the supplement of paper PMC10849652.
Of roughly 8,800 targets only a part is listed; those with a hit were picked by preference. About 0.5% of all pairs of compound and target were hits.

What was measured:
Experiment in all cases: log2 fold change, soluble protein after heating vs DMSO (PISA); higher = thermal stabilisation; K562 lysate, 10 uM; active = over 0.2 and 3.5 SD of the protein, either way, in both replicates (recomputed)
erlotinib = compound: C#Cc1cccc(Nc2ncnc3cc(OCCOC)c(OCCOC)cc23)c1 [erlotinib]
In short: (§1)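 Log-two fold change in thermal stability relative to solvent controls is reported from duplicates. For each sample, crude K562 extract from dounce-homogenised pellets in PBS pH 7.4 with 1 mM MgCl2, at 1 mg/mL protein, was treated with 10 μM compound for 30 min. Aliquots heated for 3 min across 48°C-58°C were pooled, brought to 0.5% NP-40 at 4°C and cleared at 21,000xg for 90 min. The supernatant was quantified by TMTpro 16plex LC-MS/MS with channel sums equalised.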

[1] = compound: C/C(=N\NC(=O)C1=CC(=CC=C1)S(=O)(=O)N2CCOCC2)/C3=C(C=CC(=C3)Cl)O
In short: as §1

[2] = compound: C1=CC(=CC=C1C2=NC3=C(N2)C=C(C=C3)C(=O)N)OC4=CC=C(C=C4)Cl
In short: as §1

[3] = compound: C1=CC2=C(C=CC(=C2)/C=C\3/C(=O)NC(=NCC4=CC=CS4)S3)N=C1
In short: as §1

[4] = compound: C1=CC2=NC=CN=C2C=C1/C=C/3\C(=O)NC(=O)S3
In short: as §1

[5] = compound: C1=CC=C(C=C1)C2=NC(=C(N2)C3=CC=NC=C3)C4=CC(=C(C=C4)Cl)O
In short: as §1

[6] = compound: C1=CC=C2C(=C1)C3=NNC4=CC=CC(=C43)C2=O
In short: as §1

[7] = compound: C1CCN(C1)C(=O)NC2=CC=CC(=C2)NC3=NC=C(C(=N3)NCCC4=CN=CN4)Br
In short: as §1

[8] = compound: C1CN(CCC1(CC2=CC=C(C=C2)Cl)N)C3=NC=NC4=C3C=CN4
In short: as §1

IRAK-1-4 Inhibitor I = compound: C1COCCN1CCN2C3=CC=CC=C3N=C2NC(=O)C4=CC(=CC=C4)[N+](=O)[O-] [IRAK-1-4 Inhibitor I]
In short: as §1

Measured: log2 fold change

STMN3 (UniProt Q9NZ72)
Chain of UniProt Q9NZ72 (Q9NZ72 whole entry, looked up): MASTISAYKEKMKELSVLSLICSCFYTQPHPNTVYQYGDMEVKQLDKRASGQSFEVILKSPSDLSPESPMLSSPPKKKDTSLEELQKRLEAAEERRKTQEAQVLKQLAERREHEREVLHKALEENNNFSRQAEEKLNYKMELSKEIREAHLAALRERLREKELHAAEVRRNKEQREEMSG
inactive: erlotinib 0.012 | [1] 0.01 | [2] -0.003 | [3] -0.122 | [4] -0.062 | [5] -0.026 | [6] 0.043 | [7] -0.097 | [8] 0.091 | IRAK-1-4 Inhibitor I -0.006

TADA3 (UniProt O75528)
inactive: erlotinib 0.02 | [1] -0.046 | [2] 0.032 | [3] -0.073 | [4] -0.04 | [5] 0.048 | [6] 0.009 | [7] -0.058 | [8] 0.053 | IRAK-1-4 Inhibitor I 0.018

STUB1 (UniProt Q9UNE7)
inactive: erlotinib 0.05 | [1] 0.024 | [2] -0.034 | [3] -0.022 | [4] 0.009 | [5] 0.003 | [6] -0.033 | [7] 0.013 | [8] 0.006 | IRAK-1-4 Inhibitor I -0.018

SMARCA4 (UniProt P51532)
Chain of UniProt P51532 (P51532 whole entry, looked up): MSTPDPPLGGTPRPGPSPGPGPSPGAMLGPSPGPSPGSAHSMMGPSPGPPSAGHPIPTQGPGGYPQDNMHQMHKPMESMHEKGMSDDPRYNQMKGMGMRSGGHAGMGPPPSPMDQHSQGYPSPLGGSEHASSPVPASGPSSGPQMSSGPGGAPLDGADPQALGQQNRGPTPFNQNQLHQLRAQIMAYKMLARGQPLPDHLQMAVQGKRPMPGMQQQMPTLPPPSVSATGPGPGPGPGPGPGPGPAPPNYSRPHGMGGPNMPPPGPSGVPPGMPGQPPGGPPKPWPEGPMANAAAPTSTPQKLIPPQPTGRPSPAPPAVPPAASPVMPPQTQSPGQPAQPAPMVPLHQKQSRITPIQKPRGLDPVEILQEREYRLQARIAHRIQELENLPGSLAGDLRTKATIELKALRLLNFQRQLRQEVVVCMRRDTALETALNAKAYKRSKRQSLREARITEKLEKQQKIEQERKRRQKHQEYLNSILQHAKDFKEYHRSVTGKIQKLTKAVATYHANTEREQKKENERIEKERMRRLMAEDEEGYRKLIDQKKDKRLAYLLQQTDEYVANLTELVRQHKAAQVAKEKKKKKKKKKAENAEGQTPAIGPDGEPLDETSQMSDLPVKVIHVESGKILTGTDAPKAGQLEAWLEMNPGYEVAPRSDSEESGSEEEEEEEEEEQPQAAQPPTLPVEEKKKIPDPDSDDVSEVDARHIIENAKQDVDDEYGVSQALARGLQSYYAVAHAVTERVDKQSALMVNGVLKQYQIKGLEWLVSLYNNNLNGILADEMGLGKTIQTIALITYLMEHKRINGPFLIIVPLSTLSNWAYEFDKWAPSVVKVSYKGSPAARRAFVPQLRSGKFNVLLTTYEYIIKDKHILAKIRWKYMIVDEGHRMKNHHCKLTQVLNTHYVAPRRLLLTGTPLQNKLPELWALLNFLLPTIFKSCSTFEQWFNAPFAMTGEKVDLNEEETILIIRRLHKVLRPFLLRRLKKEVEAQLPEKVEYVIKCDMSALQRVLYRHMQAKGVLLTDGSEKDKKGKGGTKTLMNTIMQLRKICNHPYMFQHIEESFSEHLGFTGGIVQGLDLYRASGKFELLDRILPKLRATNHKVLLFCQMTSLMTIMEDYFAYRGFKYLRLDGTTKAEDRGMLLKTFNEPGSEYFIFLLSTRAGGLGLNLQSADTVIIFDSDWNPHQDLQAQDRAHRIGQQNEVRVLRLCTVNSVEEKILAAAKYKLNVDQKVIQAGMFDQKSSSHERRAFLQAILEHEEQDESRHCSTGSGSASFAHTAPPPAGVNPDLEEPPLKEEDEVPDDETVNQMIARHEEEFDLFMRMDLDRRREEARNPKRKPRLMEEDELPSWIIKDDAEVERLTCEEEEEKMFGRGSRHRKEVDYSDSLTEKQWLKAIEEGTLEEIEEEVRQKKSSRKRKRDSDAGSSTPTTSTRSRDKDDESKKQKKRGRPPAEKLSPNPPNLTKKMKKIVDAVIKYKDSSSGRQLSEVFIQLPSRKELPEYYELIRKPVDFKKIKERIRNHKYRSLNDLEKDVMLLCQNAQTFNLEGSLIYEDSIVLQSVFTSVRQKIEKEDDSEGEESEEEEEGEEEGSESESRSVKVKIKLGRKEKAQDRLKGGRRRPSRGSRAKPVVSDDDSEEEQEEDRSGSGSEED
inactive: erlotinib -0.01 | [1] -0.018 | [2] -0.021 | [3] 0.011 | [4] -0.001 | [5] -0.003 | [6] -0.017 | [7] -0.003 | [8] -0.024 | IRAK-1-4 Inhibitor I -0.025

SUZ12 (UniProt Q15022)
inactive: erlotinib 0.024 | [1] -0.077 | [2] -0.018 | [3] 0.007 | [4] 0.004 | [5] 0.034 | [6] -0.079 | [7] -0.038 | [8] -0.021 | IRAK-1-4 Inhibitor I 0.02

TARBP2 (UniProt Q15633)
inactive: erlotinib 0.03 | [1] -0.095 | [2] -0.066 | [3] -0.026 | [4] 0.007 | [5] 0.027 | [6] -0.029 | [7] 0.012 | [8] -0.002 | IRAK-1-4 Inhibitor I 0.011

SRSF9 (UniProt Q13242)
active: [1] 0.263
inactive: erlotinib 0.027 | [2] 0.007 | [3] 0.077 | [4] 0.052 | [5] -0.01 | [6] 0.097 | [7] 0.072 | [8] 0.007 | IRAK-1-4 Inhibitor I 0.012

SYK (UniProt P43405)
inactive: erlotinib -0.004 | [1] -0.007 | [2] 0.017 | [3] 0.039 | [4] -0.033 | [5] 0.021 | [7] -0.013 | [8] -0.038 | IRAK-1-4 Inhibitor I 0.053

STN1 (UniProt Q9H668)
inactive: erlotinib -0.126 | [1] 0.049 | [2] 0.142 | [3] 0.075 | [4] -0.098 | [5] 0.019 | [6] -0.061 | [7] -0.045 | [8] 0.043 | IRAK-1-4 Inhibitor I 0.034

STIM1 (UniProt Q13586)
Chain of UniProt Q13586 (Q13586 whole entry, looked up): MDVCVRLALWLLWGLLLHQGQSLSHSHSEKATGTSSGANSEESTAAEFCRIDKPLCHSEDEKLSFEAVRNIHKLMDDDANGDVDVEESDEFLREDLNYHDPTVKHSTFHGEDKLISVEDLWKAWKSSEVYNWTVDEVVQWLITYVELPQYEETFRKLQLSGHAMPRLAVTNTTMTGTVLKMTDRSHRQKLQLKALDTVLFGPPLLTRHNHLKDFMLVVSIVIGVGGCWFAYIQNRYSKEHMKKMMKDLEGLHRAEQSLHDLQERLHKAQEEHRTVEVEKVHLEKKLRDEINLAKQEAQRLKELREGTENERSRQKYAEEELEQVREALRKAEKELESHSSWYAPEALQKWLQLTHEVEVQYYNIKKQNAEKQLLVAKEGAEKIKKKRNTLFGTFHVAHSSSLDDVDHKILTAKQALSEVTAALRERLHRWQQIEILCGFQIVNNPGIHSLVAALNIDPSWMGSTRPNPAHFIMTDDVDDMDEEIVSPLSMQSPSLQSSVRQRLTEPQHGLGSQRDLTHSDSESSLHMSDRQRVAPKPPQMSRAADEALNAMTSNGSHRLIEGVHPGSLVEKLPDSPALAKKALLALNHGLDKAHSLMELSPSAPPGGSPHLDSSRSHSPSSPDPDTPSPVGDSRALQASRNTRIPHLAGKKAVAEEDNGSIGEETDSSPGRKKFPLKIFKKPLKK
inactive: erlotinib -0.037 | [1] 0.089 | [2] -0.014 | [3] 0.021 | [4] 0.001 | [5] -0.016 | [6] -0.059 | [7] -0.009 | [8] 0.005 | IRAK-1-4 Inhibitor I -0.01

SLC26A6 (UniProt Q9BXS9)
inactive: erlotinib -0.04 | [1] -0.117 | [2] 0.024 | [3] -0.018 | [4] -0.044 | [5] 0.032 | [6] -0.114 | [7] -0.13 | [8] 0.087 | IRAK-1-4 Inhibitor I -0.062

STAU1 (UniProt O95793)
Chain of UniProt O95793 (O95793 whole entry, looked up): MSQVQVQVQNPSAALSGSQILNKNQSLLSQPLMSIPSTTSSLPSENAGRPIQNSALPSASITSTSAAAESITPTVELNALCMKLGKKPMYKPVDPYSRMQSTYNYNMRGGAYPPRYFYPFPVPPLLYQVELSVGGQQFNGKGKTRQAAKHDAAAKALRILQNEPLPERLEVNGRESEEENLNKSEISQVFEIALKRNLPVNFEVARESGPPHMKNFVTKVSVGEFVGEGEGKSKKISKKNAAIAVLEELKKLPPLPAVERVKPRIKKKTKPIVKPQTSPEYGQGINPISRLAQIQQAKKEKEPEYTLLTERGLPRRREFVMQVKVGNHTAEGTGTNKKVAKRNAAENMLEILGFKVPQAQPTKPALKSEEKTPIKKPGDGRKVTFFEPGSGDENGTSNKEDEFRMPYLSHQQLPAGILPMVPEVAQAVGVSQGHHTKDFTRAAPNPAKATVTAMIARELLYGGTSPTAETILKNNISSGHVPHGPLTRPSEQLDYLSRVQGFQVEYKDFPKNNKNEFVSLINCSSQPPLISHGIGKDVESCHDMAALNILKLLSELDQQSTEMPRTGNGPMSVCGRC
inactive: erlotinib 0.02 | [1] -0.001 | [2] -0.032 | [3] 0.002 | [4] -0.016 | [5] -0.08 | [6] -0.007 | [7] -0.018 | [8] -0.003 | IRAK-1-4 Inhibitor I 0.055

SPATA5L1 (UniProt Q9BVQ7)
Chain of UniProt Q9BVQ7 (Q9BVQ7 whole entry, looked up): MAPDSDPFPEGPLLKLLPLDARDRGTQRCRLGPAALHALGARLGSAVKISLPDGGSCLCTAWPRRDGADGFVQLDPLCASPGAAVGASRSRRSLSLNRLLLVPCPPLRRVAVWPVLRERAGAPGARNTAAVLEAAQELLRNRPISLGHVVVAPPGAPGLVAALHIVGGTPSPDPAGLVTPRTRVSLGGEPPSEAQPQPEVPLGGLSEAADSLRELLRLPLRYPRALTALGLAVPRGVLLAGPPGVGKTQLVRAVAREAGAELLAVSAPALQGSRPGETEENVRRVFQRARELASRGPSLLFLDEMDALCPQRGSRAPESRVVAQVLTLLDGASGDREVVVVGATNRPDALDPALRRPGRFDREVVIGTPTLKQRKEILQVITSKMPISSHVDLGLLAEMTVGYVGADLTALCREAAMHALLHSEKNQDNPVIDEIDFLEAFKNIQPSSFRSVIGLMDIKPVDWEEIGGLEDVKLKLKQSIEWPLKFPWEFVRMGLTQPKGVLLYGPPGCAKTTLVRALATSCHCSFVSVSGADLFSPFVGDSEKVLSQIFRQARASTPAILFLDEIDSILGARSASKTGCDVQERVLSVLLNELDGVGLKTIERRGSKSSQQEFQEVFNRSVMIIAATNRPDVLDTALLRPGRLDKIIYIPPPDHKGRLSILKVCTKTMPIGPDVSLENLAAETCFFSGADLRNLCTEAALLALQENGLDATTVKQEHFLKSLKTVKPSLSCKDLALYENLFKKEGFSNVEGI
inactive: erlotinib 0.09 | [1] -0.053 | [2] -0.017 | [3] 0.044 | [4] 0.004 | [5] 0.069 | [6] 0.01 | [7] 0.027 | [8] 0.032 | IRAK-1-4 Inhibitor I 0.015

SORBS3 (UniProt O60504)
inactive: erlotinib -0.01 | [1] 0.028 | [2] 0.021 | [3] 0.018 | [4] -0.054 | [5] -0.092 | [6] 0.057 | [7] 0.09 | [8] 0.129 | IRAK-1-4 Inhibitor I 0.088

SNRPD3 (UniProt P62318)
inactive: erlotinib 0.017 | [1] 0.021 | [2] 0.016 | [3] -0.057 | [4] 0.013 | [5] -0.013 | [6] 0.033 | [7] 0.019 | [8] 0.044 | IRAK-1-4 Inhibitor I 0.026

TAF9 (UniProt Q16594)
inactive: erlotinib 0.022 | [1] 0.009 | [2] 0.081 | [3] 0.056 | [4] 0.002 | [5] 0.013 | [6] -0.052 | [7] -0.08 | [8] 0.084 | IRAK-1-4 Inhibitor I 0.032

SH3BP2 isoform 4 (UniProt P78314)
inactive: erlotinib -0.037 | [1] 0.213 | [2] 0.001 | [3] 0.044 | [4] -0.103 | [5] 0.088 | [6] -0.073 | IRAK-1-4 Inhibitor I 0.03

STK24 (UniProt B4DR80)
inactive: erlotinib 0.019 | [1] 0.02 | [2] 0.018 | [3] -0.04 | [4] -0.003 | [5] -0.004 | [6] 0.198 | [7] 0.045 | [8] 0.013 | IRAK-1-4 Inhibitor I -0.007

SHCBP1 (UniProt Q8NEM2)
Chain of UniProt Q8NEM2 (Q8NEM2 whole entry, looked up): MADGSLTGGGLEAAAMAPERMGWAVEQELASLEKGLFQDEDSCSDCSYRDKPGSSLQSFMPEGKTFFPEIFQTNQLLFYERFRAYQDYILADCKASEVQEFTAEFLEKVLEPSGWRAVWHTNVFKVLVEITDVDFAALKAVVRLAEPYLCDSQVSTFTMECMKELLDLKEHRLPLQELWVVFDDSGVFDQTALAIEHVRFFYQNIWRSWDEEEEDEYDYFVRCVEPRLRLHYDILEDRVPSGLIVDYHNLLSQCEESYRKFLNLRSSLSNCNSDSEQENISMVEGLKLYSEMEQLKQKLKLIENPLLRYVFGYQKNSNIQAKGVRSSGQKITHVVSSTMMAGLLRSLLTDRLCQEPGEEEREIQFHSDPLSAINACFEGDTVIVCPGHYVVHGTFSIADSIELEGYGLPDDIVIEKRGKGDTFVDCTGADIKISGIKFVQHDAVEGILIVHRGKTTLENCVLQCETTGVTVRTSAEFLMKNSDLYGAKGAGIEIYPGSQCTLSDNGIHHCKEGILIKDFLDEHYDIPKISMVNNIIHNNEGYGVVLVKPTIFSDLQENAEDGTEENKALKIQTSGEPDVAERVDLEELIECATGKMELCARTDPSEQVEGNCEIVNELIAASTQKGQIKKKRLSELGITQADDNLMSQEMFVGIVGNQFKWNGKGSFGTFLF
inactive: erlotinib 0.034 | [1] 0.01 | [2] -0.035 | [3] -0.023 | [4] 0.007 | [5] 0.032 | [6] 0.005 | [7] 0.014 | [8] -0.014 | IRAK-1-4 Inhibitor I 0.018

SRGN (UniProt P10124)
Chain of UniProt P10124 (P10124 whole entry, looked up): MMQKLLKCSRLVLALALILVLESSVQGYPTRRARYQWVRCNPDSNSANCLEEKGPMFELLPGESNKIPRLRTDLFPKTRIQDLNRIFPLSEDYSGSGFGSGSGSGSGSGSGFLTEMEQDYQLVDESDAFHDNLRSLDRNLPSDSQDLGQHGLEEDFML
inactive: erlotinib -0.034 | [1] 0.023 | [2] 0.051 | [3] -0.019 | [4] 0.05 | [5] 0.051 | [6] -0.069 | [7] 0.065 | [8] -0.139 | IRAK-1-4 Inhibitor I 0.013

SMAD9 (UniProt O15198)
inactive: erlotinib 0.005 | [1] 0.048 | [2] -0.037 | [3] 0.007 | [4] 0.018 | [5] 0.053 | [6] 0.017 | [7] -0.048 | [8] -0.059 | IRAK-1-4 Inhibitor I 0

STK36 (UniProt Q9NRP7)
inactive: erlotinib 0.114 | [1] -0.06 | [2] 0.251 | [3] -0.199 | [4] -0.169 | [5] -0.075 | [6] -0.241 | [7] -0.049 | [8] 0.185 | IRAK-1-4 Inhibitor I 0.205

SYNE2 isoform 2 (UniProt Q8WXH0)
inactive: erlotinib -0.09 | [1] -0.069 | [2] -0.023 | [3] -0.156 | [4] -0.04 | [5] -0.015 | [6] -0.146 | [7] -0.064 | [8] 0.037 | IRAK-1-4 Inhibitor I 0.127

SLC25A38 (UniProt Q96DW6)
Chain of UniProt Q96DW6 (Q96DW6 whole entry, looked up): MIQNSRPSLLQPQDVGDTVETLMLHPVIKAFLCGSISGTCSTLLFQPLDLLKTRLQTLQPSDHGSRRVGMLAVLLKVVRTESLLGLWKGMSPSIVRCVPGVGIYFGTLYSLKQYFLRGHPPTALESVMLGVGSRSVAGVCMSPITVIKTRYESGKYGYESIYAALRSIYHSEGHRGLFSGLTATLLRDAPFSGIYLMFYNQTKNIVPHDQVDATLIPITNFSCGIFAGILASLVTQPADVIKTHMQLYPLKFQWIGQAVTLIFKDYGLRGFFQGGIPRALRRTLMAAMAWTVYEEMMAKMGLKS
inactive: erlotinib -0.077 | [1] -0.117 | [2] -0.024 | [3] -0.049 | [4] -0.086 | [5] -0.114 | [6] -0.092 | [7] -0.023 | [8] -0.07 | IRAK-1-4 Inhibitor I -0.052

SLC25A32 (UniProt Q9H2D1)
inactive: erlotinib 0.035 | [1] 0.02 | [2] -0.062 | [3] 0.011 | [4] -0.013 | [5] -0.027 | [6] 0.056 | [7] 0.018 | [8] -0.002 | IRAK-1-4 Inhibitor I 0.029
